A selection: hits, their analogues and other compounds. The true share with any hit is near 12%.
TDP1 inh – qHTS Assay for Inhibitors of Tyrosyl-DNA Phosphodiesterase (TDP1); recombinant TDP1, AlphaScreen DNA substrate cleavage; 0.28% of 350,000 active; Potency, µM (titrated, usually from 130 µM), hits mostly inhibitors; Tyrosyl-DNA phosphodiesterase 1 (Homo sapiens), Q9NUW8; note: nearly all actives have a fitted effect of over 40% in size
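AlphaScreen read-out: signal falls as enzyme removes the 3' tyrosine-FITC from a 5'-biotinylated DNA oligo (15 nM, 5 min, RT). Enzyme was E. coli-made recombinant Tdp1 at 1 nM, exposed to compound for 15 min beforehand; beads 10 ug/ml, 10 min.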
JMJD2A Tudor inh – qHTS Assay for Inhibitors of JMJD2A-Tudor Domain; Lysine-specific demethylase 4A (Homo sapiens), O75164; AlphaScreen JMJD2A-Tudor / H3K4me3 peptide binding; Potency, µM (series often up to 114 µM), hits mostly inhibitors; 4.4% of 390,000 active; AID 504339, 2011; note: nearly all actives have a fitted effect of over 50% in size
HP1b binding inh – HTS for Inhibitors of HP1-beta Chromodomain Interactions with Methylated Histone Tails | Chromobox protein homolog 1 (Homo sapiens), P83916 | AlphaScreen HP1-beta / biotin-H3K9me3 peptide binding | Potency, µM (highest dose often 114 µM), hits mostly inhibitors | 0.56% of 390,000 active | AID 540317, 2011; note: nearly all actives have a fitted effect of over 70% in size
Target sequence (P83916 whole entry, looked up): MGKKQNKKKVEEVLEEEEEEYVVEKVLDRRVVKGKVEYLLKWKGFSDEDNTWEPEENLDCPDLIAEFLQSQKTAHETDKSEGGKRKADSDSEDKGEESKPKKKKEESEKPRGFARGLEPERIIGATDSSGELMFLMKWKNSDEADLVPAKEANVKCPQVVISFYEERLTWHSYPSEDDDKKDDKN
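HP1-beta protein (50 nM final) preincubated 30 min at room temperature with biotinylated H3(1-18)K9me3 peptide (50 nM) in PBS pH 7.4, 0.01% Tween-20, then compound added for 30 min. AlphaScreen streptavidin donor/nickel chelate acceptor beads (10 ug/mL final), 30 min dark, luminescence read.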
Sfp PPTase inh – qHTS Assay for Inhibitors of Bacillus subtilis Sfp phosphopantetheinyl transferase (PPTase); Biochemical Sfp PPTase activity, qHTS; Potency, µM, usual class: inhibitors; 3.5% of 310,000 active;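 note: the enzyme is Sfp with the accession as filed and its product quenches rhodamine fluorescence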
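With Hepes-Na pH 7.6 buffer containing 10 mM MgCl2, Sfp (15 nM) modified BHQ-2-YbbR (12.5 uM) using rhodamine-CoA (5 uM). Two reads 30 minutes apart at 525/598 nm yielded each well's rate.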
G9a inh – qHTS Assay for Inhibitors of Histone Lysine Methyltransferase G9a | G9a H3K9 monomethylation, AlphaScreen, 2 h | AID 504332, 2011 | Histone-lysine N-methyltransferase EHMT2 (Homo sapiens), Q96KQ7 | Potency, µM (titrated, usually from 102 µM), actives largely listed as inhibitors | 8.8% of 350,000 active; note: nearly all actives have a fitted effect of over 75% in size
Target sequence (Q96KQ7 913-1193 limits assumed): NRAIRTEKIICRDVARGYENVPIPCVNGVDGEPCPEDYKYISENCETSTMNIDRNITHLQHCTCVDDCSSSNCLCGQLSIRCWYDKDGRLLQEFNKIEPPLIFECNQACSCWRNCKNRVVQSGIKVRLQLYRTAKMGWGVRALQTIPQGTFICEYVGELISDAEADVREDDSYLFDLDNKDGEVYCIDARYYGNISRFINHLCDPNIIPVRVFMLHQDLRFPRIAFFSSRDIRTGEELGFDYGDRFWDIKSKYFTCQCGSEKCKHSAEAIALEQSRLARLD
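Quantitative HTS format: methyltransferase activity on a biotin-tagged H3K9 peptide is measured by AlphaScreen, using a rabbit anti-monomethyl-H3K9 antibody with streptavidin donor and anti-IgG acceptor beads. Final levels are 20 nM enzyme, 500 nM peptide, 20 uM SAM; 2 h RT.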
BAZ2B inh – qHTS Assay for Inhibitors of BAZ2B | AlphaScreen BAZ2B-H3K14Ac peptide displacement | Potency, µM (series often up to 114 µM), usual class: inhibitors | 4.4% of 360,000 active | AID 504333, 2011; note: nearly all actives have a fitted effect of over 60% in size
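BAZ2B (50 nM) with biotin-H3(5-23)K14Ac peptide (50 nM) in PBS pH 7.4, 0.01% Tween-20, preformed 30 min, then compound 30 min at room temperature; top concentration 110uM. AlphaScreen streptavidin donor/nickel chelate acceptor beads (10 ug/mL final), 20 min dark, signal read.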
A number is an active result; - = inactive; ? = inconclusive; . = no result shown; ! = a repeat was not active; [ ] = remark or other dose. Calls come from the whole dose curve; as a rule, active = well fitted curve in the direction sought with a large enough effect; inconclusive = small, poorly fitted or top-dose-only effect, or another doubt; inactive = no such curve, though single readings can be large; an effect the other way counts as inactive or inconclusive.

SMILES	TDP1 inh	JMJD2A Tudor inh	HP1b binding inh	Sfp PPTase inh	G9a inh	BAZ2B inh
O=C(CSc1c2c(nc3cc(Cl)ccc13)CCCC2)N1CCN(c2ccccc2F)CC1	-	-	-	.	-	-
Cc1cc(/C=N/NC(N)=S)c(C)n1-c1cccc(Cl)c1	-	?	?	-	45µM	?
O=C1NC(CCc2ccccc2)C(=O)N1CCOc1cccc(Br)c1 (configuration not stated)	-	-	-	-	-	-
Cc1c(C(=O)Nc2ccc(Cl)cc2)c2ccccn2c1CCc1ccncc1	-	-	-	-	14µM	-
Cc1ccc(NC2c3ncccc3C(=O)N2Cc2cccs2)cc1 (configuration not stated)	.	14.1µM	-	-	44.7µM	.
Cc1nc(C)c(C(=O)NCc2ccccc2Cl)o1	-	?	-	89µM	?	-
CCOC(=O)Cc1csc(NC(=O)CN2CCOCC2)n1	-	-	-	-	-	-
COc1ccc2nc(N=NC3=C(O)CC(C)(C)CC3=O)sc2c1	-	?	?	?	?	39.8µM
Cc1onc(-c2c(Cl)cccc2Cl)c1C(=O)c1c[nH]c(C(=O)NCC2CCCO2)c1 (configuration not stated)	-	-	-	-	-	-
COCCCN1C(=O)c2ccc(C(=O)N3CCN(c4ccccc4OC)CC3)cc2C1=O	-	-	-	-	-	-
CN=c1scc(-c2ccco2)n1/N=C/c1ccc(O)c(O)c1	-	-[11.4 µM]	?	50µM	11µM	28µM
C=CCc1c(C)nc2c(OC)cccc2c1Cl	-	-	-	-	-	-
CCc1ccc(NC(=O)Nc2cccc(OC)c2)cc1	-	-	-	-	-	-
O=C(O)CC(C(=O)OCCOc1ccccc1)N1CCOCC1 (configuration not stated)	-	?	-	-	79µM	-
Cc1ccc(-n2c3nc(=O)[nH]c(=O)c-3cc3cc([N+](=O)[O-])ccc32)cc1C	-	-	-	-	44.7µM	-
c1ccc2cc(OCCCn3ccnc3)ccc2c1	.	4µM	?	-	25µM	50µM
CC(C)(C)OC(=O)N1CCC(c2c(C(=O)NCCN3CCOCC3)cnn2-c2ccccc2)CC1	-	-	-	.	-	-
CCCCCOc1ccc(C(=O)CCN2CCOCC2)cc1	.	-	-	-	44.7µM	-
CCN1CCN(c2ccc(S(=O)(=O)N3CCOCC3)cc2NC(=O)CC(NC(C)=O)c2ccccc2)CC1 (configuration not stated)	.	-	-	.	.	.
CC(C)(CN1CCCCC1)NS(=O)(=O)c1ccc(Cl)cc1	-	-	-	-	-	-
c1ccc(C2CNCCc3ccccc32)cc1 (configuration not stated)	.	-	-	-	-	-
N#CC1=C(Nc2ccccc2Cl)SC(c2ccccc2O)NC1=O (configuration not stated)	-	?	-	12.6µM	-[2.33 µM]	-
O=c1[nH]c2cc3c(cc2cc1C(c1nnnn1C1CCCC1)N1CCCc2ccccc21)OCCO3 (configuration not stated)	-	-	-	-	-	-
CCOCCCNC(=O)C(=O)Nc1c2c(nn1-c1ccc(OC)cc1)CSC2	-	-	-	.	-	-
CN(CC(=O)NCCc1ccc(S(N)(=O)=O)cc1)Cc1c(F)cccc1Cl	-	-	-	-	50.1µM	-
SMILES	TDP1 inh	JMJD2A Tudor inh	HP1b binding inh	Sfp PPTase inh	G9a inh	BAZ2B inh
COc1ccc(S(=O)(=O)N2CCC(N3CCCCC3)CC2)cc1	-	8.9µM	?	?	?	71µM
Nc1ccc2nc(CCCCc3nc4ccccc4[nH]3)[nH]c2c1	-	?	-	-	35µM	?
Cc1ccc(N2C(=O)C3CCC(C)(C2=O)C3(C)C)cc1C (configuration not stated)	-	-	-	-	.	-
Cc1ccc(S(=O)(=O)N2CCOCC2)cc1NC(=O)CSc1nc(N)cc(N)n1	-	-	-	.	-	-
CCOc1ccc2c(c1)C(c1cccs1)=NNC(c1cccnc1)=N2	-	?	-	-	-	71µM
Cc1nc(SCC(=O)O)c2oc3ccccc3c2n1	-	-	-	-	56µM	-
COc1ccc(S(=O)(=O)N2CCCCCC2)cc1C(=O)N(C)Cc1ccco1	.	-	-	.	-[0.501 µM]	-
Cc1ccc(-n2c(O)c(C=Nc3ccc4c(c3)OCO4)c3ccccc3c2=O)cc1C	-	-	-	35µM	-	-
Cc1ccc(S(=O)(=O)N(C)CC(=O)N2CCN(Cc3ccccc3)CC2)cc1	-	-	-	-	.	-
Cc1coc2c(C)c3oc(=O)c(CC(=O)N4CCCCC4)c(C)c3cc12	-	-	-	.	-	-
Cc1ccc(S(=O)(=O)CNC(=S)c2cccc(Cl)c2)cc1	-	-	-	-	?	-
Clc1ccccc1N1CCN(Cc2ccc(Br)o2)CC1	.	25µM	-	.	.	.
Cc1occc1C(=O)N/N=C/C=C\c1ccccc1[N+](=O)[O-]	-	89µM	-	-	?	?
CCCc1cc(NC(=O)COC(=O)c2nccnc2N)n(-c2ccccc2)n1	-	-	-	.	-[12.7 µM]	-
COc1cc(NC(=O)COCc2cc(-c3ccc4c(c3)OCO4)on2)c(OC)cc1Cl	-	-	-	.	-	-
COc1ccc(-n2ncc3c2CC(C)(C)CC3NC(=O)C2CCN(C(C)=O)CC2)cc1 (configuration not stated)	-	-	-	-	-	-
COc1ccccc1CNS(=O)(=O)c1ccc2[nH]c3c(c2c1)CCCCC3	-	?	-	.	-	-
CCOC(=O)N1CCN(C/C(Cl)=C/c2ccccc2)CC1	.	1.78µM	50.1µM	?	.	?
C(=C\c1ccco1)/C1=NN(c2ccccc2)C(c2ccco2)C1 (configuration not stated)	?	-	-	28µM	-	?
Cc1cccc(NC(=O)CN2CCN(C(=O)c3ccc(OCc4cn5ccccc5n4)cc3)CC2)c1C	45µM	-	-	.	-	-
CCCN(CCC)S(=O)(=O)c1ccc(C(=O)Nc2nnc(CSC)o2)cc1	-	50.1µM	-	-	-	?
COc1ccc(C2C(=O)N(C3CCCCC3)CC(=O)N2C2CCCC2)cc1 (configuration not stated)	-	-	-	-	-	-
O=C(N/N=C/c1ccc(N2CCOCC2)s1)c1ccccc1Br	-	-	-	35.5µM	?	-

Bioassay records: PubChem, National Center for Advancing Translational Sciences (NCATS)
